# D3 antag: D3 dopamine receptor (human) antagonism. 360,000 compounds, 2.5% hits. max response, negative = inhibition, %. D3R cells, DiscoveRx beta-arrestin luminescence, antagonist mode; stronger effect = lower value; in the data active = max response below about -50%; inconclusive = no clear call, values can overlap the other calls; also: % is scaled to controls: 0 for no effect and ±100 for the full control effect
#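 Cells plated overnight at 1500 cells/well, then exposed to library compounds with dopamine controls for 90 minutes at 37 degrees C. DiscoveRx reagent added for 30–60 minutes at room temperature; luminescence read, quantitative HTS format.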
# D1 PAM: human D1 dopamine receptor positive modulation | P21728 | HEK293 TREx D1 cells, calcium flux, dopamine EC20 potentiation | potentiation, % at 10 µM | 360,000 compounds, 0.036% hits | AID 504651; in the data active = potentiation above about 30%; also: 0% is about no effect
# Target sequence (P21728 whole entry, looked up): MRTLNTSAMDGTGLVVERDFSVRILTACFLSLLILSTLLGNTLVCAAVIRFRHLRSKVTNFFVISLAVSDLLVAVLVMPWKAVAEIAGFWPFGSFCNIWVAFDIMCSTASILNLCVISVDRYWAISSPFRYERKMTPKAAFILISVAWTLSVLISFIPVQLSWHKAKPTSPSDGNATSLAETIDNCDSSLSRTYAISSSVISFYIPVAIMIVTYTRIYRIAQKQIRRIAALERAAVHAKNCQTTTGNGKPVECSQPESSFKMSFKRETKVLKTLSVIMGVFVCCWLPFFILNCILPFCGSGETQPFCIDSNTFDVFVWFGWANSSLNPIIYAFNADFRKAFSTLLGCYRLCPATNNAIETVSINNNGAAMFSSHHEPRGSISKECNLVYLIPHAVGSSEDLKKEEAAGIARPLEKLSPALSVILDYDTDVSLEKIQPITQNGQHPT
# D1 agonist: human D1 receptor agonism; AID 504660; 360,000 compounds, 1% hits; HEK293 T-REx D1 cells, calcium flux, agonist mode; activation, % at 2 µM; P21728; in the data active = activation above about 30%; also: 0% is about no effect
#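 Tetracycline-induced HEK293 TREx D1 cells, force-coupled to calcium signalling, were dye-loaded with a no-wash calcium kit. Compound was pin-added after a 10 s baseline. Fluorescence was read kinetically at 1 cycle/s for 180 s, with calcium rises flagged as agonism.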
# D1 antag: blocks dopamine activation of the human D1 receptor; P21728; HEK293 TREx D1 cells, calcium flux, dopamine EC80; stronger effect = lower value; activity change, negative = inhibition, % at 10 µM; 360,000 compounds, 3.2% hits; AID 504652; in the data active = activity change below about -30%; also: % is scaled to controls: 0 for no effect and ±100 for the full control effect
#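 Using tetracycline-induced force-coupled D1 Hek293 cells and a calcium dye, signals were followed for 180 s after compound, then for 180 s after EC80 dopamine, to detect inhibitors.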
# DRD3 agonist: activates the human D3 dopamine receptor | P35462 | D3R DiscoveRx beta-arrestin cells, luminescence, 90 min | max activation, % | 410,000 compounds, 0.58% hits; in the data active = max activation above about 30%; also: 0% is about no effect
#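 Cells at 1500/well, incubated overnight, then treated with pinned compounds (dopamine as control) for 90 min at 37 degrees C. DiscoveRx reagent added for 30 - 60 minutes at room temperature; luminescence read.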
# An asterisk follows results filed as active; ? = inconclusive; . = no result shown; ! = not confirmed by another sample. Hits are enriched below; roughly 6% of the tested compounds scored in any of these assays.
SMILES,D3 antag,D1 PAM,D1 agonist,D1 antag,DRD3 agonist
CCC(=O)Oc1ccc2ccccc2c1CNC(=O)c1ccccc1,-24,5,2,-40*,-2
O=C(Nc1ccc(N2CCOCC2)cc1)C1(c2ccc(Cl)cc2)CCC1,1,-4,43*,-3,-2
COc1ccc(C)cc1NC(=O)CCS(=O)(=O)c1ccc2c(c1)CC(=O)N2C,.,-1,2,-32*,6
Cc1ccc2c(CN3CCC(C)CC3)cc(=O)oc2c1,-61*,-5,1,-14,-34
Cc1ccc(N=C2C(=S)N(c3ccc(C)cc3)C(=N)N2/N=C/c2ccc(Cl)cc2)cc1,-51*,-11,-1,-23,0
CC(CCc1ccccc1)NC(=O)CCNS(=O)(=O)c1ccccc1C(F)(F)F (stereo unspecified),-6,0,2,-11,1
CC(C)(C)OC(=O)NC1CC2CCCC(C1)N2Cc1ccccc1 (stereo unspecified),-85*,-1,3,12,-21
O=C(N/N=C/c1sc(=O)[nH]c1-[n+]1ccc2ccccc2c1)c1ccccc1[O-],11,-2,34*,-10,22
O=C(Nc1ccc(-c2n[nH]c(=S)o2)cc1)c1ccccc1Br,8,-3,3,6,3
c1ccc(CN2CCN(Cc3cn4cccnc4n3)CC2)cc1,-14,-6,1,-9,-10
COc1ccc2c(CC(=O)Nc3cccc(S(=O)(=O)N4CCOCC4)c3)coc2c1,-6,-11,1,-87*,1
COc1cc2c(cc1OC)C(c1ccc(O)cc1)NCC2 (stereo unspecified),7,6,6,-3,-1
CCN(CC)C(=O)C1CCCN(c2ccc([N+](=O)[O-])cc2)C1 (stereo unspecified),-2,-6,2,-17,-9
COc1ccc(CCNCc2ccc(OCc3ccccc3)cc2)cc1,-8,3,61*,19,-3
CN(C)CCNc1ncnc2c1sc1nc(-c3ccccc3)c3c(c12)CCCC3,-1,-22,14,-80*,2
CCC(=O)c1ccc2c(c1)N(CCCN1CCN(CCO)CC1)c1ccccc1S2,.,.,.,.,-13
CN1CCN(c2ccc(Cl)cc2NC(=O)c2ccc([N+](=O)[O-])cc2)CC1,-14,-15,6,-85*,-6
O=C1CC(NS(=O)(=O)c2ccc3ccccc3c2)CN1c1ccccc1 (stereo unspecified),5,-2,6,-4,2
CCc1ccc(-c2cc(C)no2)cc1S(=O)(=O)Nc1ccc(C)cn1,-11,2,0,-45*!,-2
Cc1nc(N2CCN(S(=O)(=O)c3ccccc3C#N)CC2)c2c(-c3ccccc3)csc2n1,52,-4,5,9,5
COc1cc2ccccc2cc1C(=O)NC(=S)Nc1nnn(C)n1,1,0,3,13,1
COc1ccc(Cc2nnc(Nc3ccc4c(c3)OCCO4)[nH]c2=O)cc1,4,-2,3,6,-2
CN(CC(=O)Nc1ccc(Cl)c(C(F)(F)F)c1)C(=O)c1ccc(S(=O)(=O)N2CCOCC2)cc1,-3,.,.,.,-12
N#CCc1ccc(OCCCN2CCC(C(O)(c3ccccc3)c3ccccc3)CC2)cc1,-68*,.,.,.,-18
CCCCCCCCNCCS(=O)(=O)NCc1ccc(OC)cc1,-63*,.,.,.,-24
SMILES,D3 antag,D1 PAM,D1 agonist,D1 antag,DRD3 agonist
CC(=O)OCc1c(-c2ccccc2)c2cc([N+](=O)[O-])ccc2n1C,-10,-5,4,-47*,3
CC1(C(=O)NCc2cccnc2)CCN1C(=O)c1cccc(F)c1 (stereo unspecified),-2,.,.,.,4
CC[C@@H]([C@H](C)O)n1ncn(-c2ccc(N3CCN(c4ccc(OC[C@@H]5CO[C@@](Cn6cncn6)(c6ccc(F)cc6F)C5)cc4)CC3)cc2)c1=O,.,.,.,.,4
CCCCN(C(=O)COc1ccc(F)cc1)c1c(N)n(CC(C)C)c(=O)[nH]c1=O,24,.,.,.,2
COc1ccc(-c2cc(C)no2)cc1S(=O)(=O)NCC1CCN(Cc2cc(C)ccc2C)CC1,-10,-6,15,0,-1
O=C(NCc1ccc(Cl)cc1)c1cc(S(=O)(=O)N2CCCCC2)c[nH]1,-54*,-4,2,-13,-1
CC(Cc1cccc(C(F)(F)F)c1)NCCOC(=O)c1ccccc1 (stereo unspecified),-99*,7,10,0,-81
CC1CN(C(=O)COC(=O)CSc2ccc(C(N)=O)cc2[N+](=O)[O-])CC(C)O1 (stereo unspecified),-1,8,2,4,12
O=S1(=O)[C@H]2C[C@@H]3C=C[C@@]2(CN1Cc1cccc(Cl)c1)O3,0,-6,4,1,7
CCOc1ccccc1NC(=O)N1CCN(C)c2ncccc21,.,-4,2,-4,5
CN1CCC(OC(=O)c2ccccc2)CC1,6,-5,7,5,1
Cc1ccc(-n2c(C)c3c(C)nnc(C)c3c2C)cc1C,-58*,2,0,11,2
O=C(Oc1cc(=O)oc2c1c(=O)n1c3c(cccc23)CC1)c1ccc(F)cc1,-3,-3,-1,-45*,-2
Cc1ccc(CCNC(=O)CCS(=O)(=O)c2ccc(Br)cc2)cc1,-7,-2,0,21,0
Cc1nn(C)c(C(=O)NNC(=O)Nc2cccc(C(F)(F)F)c2)c1Cl,0,-6,10,-30*,3
Cc1cc(C)nc(N2CCC(C(=O)O)CC2)n1,-3,4,0,-32*,2
CCCn1cc(S(=O)(=O)c2cccc(Cl)c2)c(=O)c2cc(F)c(N3CCN(CC)CC3)cc21,.,-3,11,0,63*
O=C1c2ccccc2C(=O)N1CCCCN(C(=O)c1cc([N+](=O)[O-])cc([N+](=O)[O-])c1)c1ccc(Cl)cc1,0,-9,1,-51*,9
CCCc1c(-c2ccc(F)cc2F)ncn1Cc1cccc(-c2ccccc2)c1,4,.,.,.,6
CCc1nc2c(OCCn3cccc3)cccn2c1N(C=O)Cc1ccccc1,-13,.,.,.,45*
CCCCN1CC(c2nc3ccccc3n2CCCCOc2ccccc2C)CC1=O (stereo unspecified),.,0,2,0,-15
COc1ccc(C(CNC(=O)Cc2cc(OC)c(OC)c(OC)c2)N2CCCC2)cc1 (stereo unspecified),-11,2,4,-1,6
CCOc1cc2c(cc1C(C)(C)C)NC(=O)CS2,6,-2,0,-85*,-2
CC(Oc1ccc2c3c(c(=O)oc2c1)CCC3)C(=O)NCC1CCC(C(=O)O)CC1 (stereo unspecified),225,-3,0,9,43*
CCOC(=O)c1cnc(-n2nc(C)cc2C)nc1N(CC)CC,-59*,-4,1,-21,-11
CCOC(=O)c1cc([N+](=O)[O-])cc([N+](=O)[O-])c1Sc1ncnc2nc[nH]c12,-86*,.,.,.,-25
CC(C)(C)c1ccc(S(=O)(=O)N2CCN(Cc3noc(CCC(=O)N4CCCCC4)n3)CC2)cc1,.,-3,1,1,5
